This is an account of results in PubChem BioAssay AID485297 (National Center for Advancing Translational Sciences (NCATS), 2010).

Hit rate of the full screen: of about 320,000 compounds, about 9,100 (2.8%) were called active. About 3% were inconclusive and are not listed. The call rests on the fitted dose curve; in most records, active means well fitted activation curve with a large enough effect; inconclusive means small, poorly fitted or top-dose-only effect; inactive means no such curve, though single readings can be large or run the other way. Shown is part of a subset that was picked to be rich in actives. Where a call stands in place of a potency, no number is given.
Potency means the concentration at half of the fitted maximal effect.

This assay in a line: qHTS Assay for Rab9 Promoter Activators. Further: nearly all actives have a fitted effect of over 60% in size. As to conditions: Huh7 Rab9 promoter-luciferase reporter, luminescence, 24 h; series mostly up to 9.22 µM. An outline of the steps:
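Quantitative HTS format; Huh7 Rab9-luciferase reporter cells (1500/well) receive compound 2 h post-plating, incubate 24 h at 37 °C, then get luciferase reagent for 10 min before luminescence reading.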
(In general: In qHTS, concentration-response curves come from the screen itself.)
In the case of `COC(=O)c1ccc(C)c(NC(=O)C2CC(=O)N(C3CCCC(C)C3C)C2)c1` (stereo unspecified), the Potency entry is “inactive”. For `CC[C@H](C)C(=O)N[C@H]1CCCN1C(=O)/C=C/c1ccccc1` the value was “inactive”; for `Clc1ccc(-c2ncc3ccccn23)c(Cl)c1`, “inactive”. Turning to `O=C(/C=C/c1ccc2c(c1)OCO2)NCc1cn2cc(Cl)ccc2n1`, the Potency result is “inactive”. In the case of `CC(C)Sc1ncnc2c1cnn2-c1ccccc1` it was 1 µM (active); in that of `O=C(CCC(=O)c1ccccc1)NCc1cccc(C(F)(F)F)c1`, “inactive”; in that of `Cc1ccc(C(=O)NNC(=O)c2cccs2)cc1`, 2.82 µM (active). For `CCOC(=O)N1CCC(NC(=O)c2cnn3ccccc23)CC1` the value was “inactive”; for `O=C(COC(=O)c1cc(S(=O)(=O)N2CCOCC2)ccc1Cl)NCCc1ccccc1`, “inactive”. Consider `CC(=O)Nc1ccc(C(=O)Nc2nc(-c3cc(C)n(Cc4ccccc4)c3C)cs2)cc1`, for which the Potency result is “inactive”. For `CCOc1ncccc1C(=O)OCC(=O)N1c2ccccc2CC1C` (stereo unspecified) the value was “inactive”; for `CCC(C)C(N=C1NS(=O)(=O)c2ccccc21)C(=O)N1CCC(C)CC1` (stereo unspecified), “inactive”. For `C=CCN(c1ccccc1C(=O)NCC(=O)OCC)S(=O)(=O)c1ccc(C)cc1` the value was “inactive”; for `C/C(=N\Nc1nc2ccccc2[nH]1)c1cccs1`, 1 µM (active). In the case of `NNC(=O)c1cccc(COCC(F)(F)C(F)F)c1` it was “inactive”; in that of `CCC(C)N(C(=O)CSc1ncnc2c1cnn2-c1ccccc1)C1CCS(=O)(=O)C1` (stereo unspecified), “inactive”. For `Cc1onc(-c2ccccc2)c1C(=O)N1CCN(S(=O)(=O)c2ccccc2C(F)(F)F)CC1`, the Potency entry was “inactive”. For `O=C1Cc2cc(S(=O)(=O)Nc3cccc(F)c3)ccc2N1` the value was “inactive”; for `COc1ccc(OC)c(-c2csc(-c3cccs3)n2)c1`, “inactive”; for `c1ccc2c(c1)CSc1sccc1C2=C1CCNCC1`, “inactive”. For the compound `Cc1cccc(NS(=O)(=O)c2cccc(C(=O)NNC(=O)c3ccccc3O)c2)c1`, the Potency entry was “inactive”. In the case of `O=C(COc1ccccc1Cl)N1N=C(c2cccs2)CC1c1ccco1` (stereo unspecified) it was “inactive”; in that of `N#Cc1c(NC(=O)C2CC(Cl)=CCC2C(=O)O)sc2c1CCCCC2` (stereo unspecified), “inactive”; in that of `CSc1ccc(Cl)c(C(=O)OCC(=O)N2CCNC2=O)c1`, “inactive”. In the case of `O=C1COc2ccc(C(=O)CSc3ccc(Br)cc3)cc2N1` it was “inactive”. In the case of `Cc1ccccc1N/N=C/c1ccc(N2CCOCC2)cc1` it was 2 µM (active). With `Cc1ccccc1-c1cc(C(=O)NCc2cccs2)n(CC2CC(c3cccnc3)=NO2)n1` (stereo unspecified), the Potency result is “inactive”.

For `Cc1csc(NC(=O)C2=COCCO2)n1`, the Potency was 3.55 µM (active). In the case of `CC1CCCN(C(=O)CN2C(=O)c3ccccc3S2(=O)=O)C1` (stereo unspecified) it was 2.82 µM (active); in that of `Cc1cccnc1CC(C)NC(=O)c1cc(COc2cncc(Cl)c2)on1` (stereo unspecified), “inactive”; in that of `CN(CC(=O)NCCc1ccc(F)cc1)CC(=O)Nc1ccc(F)c(F)c1F`, “inactive”.
